Sampled rows, rich in hits. Any-hit rate of the full collection: about 4.4%.
IL1B cytotox – toxic to HUVEC cells under IL-1B stimulation | HUVEC cell count loss, Hoechst imaging, IL-1B stimulated | AID 845 | cell count reduction, % at 2 µM | hit rate 0.41% among 94,000;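 active = cell count reduction more than 3 SD above the screen-wide mean, cut at about 70% in these data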;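 also: normalized per plate to untreated control cells as the no-loss baseline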
NFkB transloc inh – blocks IL-1B driven NFkB nuclear translocation in HUVEC cells | hit rate 0.43% among 94,000 | inhibition, % at 2 µM | HUVEC IL-1B NFkB p65 nuclear translocation imaging;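 active = inhibition above about 30% together with a positive call from visual inspection of the well image, limit read from the data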;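 also: nuclear over cytoplasmic p65 intensity ratio measured by imaging; 0% = IL-1B stimulated DMSO wells and 100% = unstimulated DMSO wells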
Cav3 T inh – blocks human Cav3.2 T-type calcium channel; Cav3.2-expressing cells, Fluo-4 calcium fluorescence FDSS; active compounds read low; B-score at 10 µM; hit rate 4% among 100,000;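 active = single-dose well whose peak fluorescence ratio is a statistical outlier from its plate by either plate-standardised score or position-corrected B-score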
NFkB transloc pot – enhances IL-1B driven NFkB nuclear translocation; HUVEC IL-1B NFkB p65 nuclear translocation imaging; activation, % at 2 µM; hit rate 0.3% among 94,000;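 active = activation above 40%, about the mean plus 3 SD, also judged a hit on visual image review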;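 also: percent activation is computed from the nuclear over cytoplasmic p65 intensity ratio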
* = called active by the depositor; . = not tested or not shown.

SMILES	IL1B cytotox	NFkB transloc inh	Cav3 T inh	NFkB transloc pot
CCCCN(C(=O)CSc1nnc(Nc2ccc(C)c(C)c2)s1)c1c(N)n(Cc2ccccc2)c(=O)[nH]c1=O	-23	-6	-5.3*	6
O=C(NC1CCCCC1)C(c1ccc(F)cc1)N(Cc1ccc2c(c1)OCO2)C(=O)c1cnsn1 (stereo not drawn)	3	7	-0.2	-7
CCc1ccc(OCCNC(=O)c2ccccc2SCc2ccccc2)cc1	-64	3	-6.8*	-3
CC1(C)CC2CC(C)(CN2C(=O)COC(=O)c2ccc(Cl)c(N)c2)C1 (stereo not drawn)	9	-16	-6.4*	16
CC(NC(=O)CCCCCN1C(=O)c2ccccc2C1=O)c1ccc2c(c1)CCCC2 (stereo not drawn)	-10	1	-3.7*	-1
Cc1onc(-c2ccccc2Cl)c1C(=O)Nc1ccc(F)c(F)c1	14	6	-4.1*	-6
COc1cc(/C=C2\S/C(=N/S(=O)(=O)c3ccc(C)cc3)NC2=O)c([N+](=O)[O-])cc1OC	-11	-14	-5.3*	14
CCCN(N=Nc1cccc([N+](=O)[O-])c1)c1cccc([N+](=O)[O-])c1	-19	-16	-4.2*	16
CCc1cc(/C(Cc2ccccn2)=N\O)c(O)cc1O	2	2	-1.5	-2
Clc1ccc(-c2noc(CSc3nnc(Cc4cccs4)n3-c3ccccc3)n2)cc1	5	-22	-5.7*	22
O=C(Cc1cccc2ccccc12)N1CCCc2ccccc21	-9	7	-4.5*	-7
COc1ccc(OC)c(S(=O)(=O)n2nnc3cc(Cl)ccc32)c1	23	1	-0.47	-1
CSc1nsc(SC)c1C(=O)N1CCN(S(=O)(=O)c2ccc(C)cc2)C1C (stereo not drawn)	-29	6	0.015	-6
Cc1ccc(C(=O)OCc2cn3ccccc3n2)cc1	.	.	-0.61	.
Cc1ccc(CNC(=O)CCNC(=O)c2ccco2)cc1	11	4	0.42	-4
Cc1onc(-c2ccccc2)c1-c1n[nH]c(=S)n1-c1ccccc1	.	.	1	.
COCCOC(=O)C1=C(C)N=C2SCCC(=O)N2C1c1cccc(Br)c1 (stereo not drawn)	.	.	-1.2	.
COCCCNC(=O)C1CCN(C(=O)c2cc3sccc3n2Cc2ccc(F)cc2)CC1	62	4	0.56	-4
O=C(c1nn(Cc2ccccc2)c(=O)c2ccccc12)N1CCN(C/C=C/c2ccccc2)CC1	-3	0	-6.7*	0
O=C(NCCCO)c1nc2ccccc2s1	10	-42	-0.096	42*
C[C@H]1CC[C@]2(O[C@H](CCO)C[C@H](O)[C@H]2O)O1	.	.	0.2	.
O=C(O)/C(=C\c1ccco1)NC(=O)c1cccc2ccccc12	-13	4	0.57	-4
CC1(c2nnc(-c3ccncc3)o2)CC(c2ccc([N+](=O)[O-])cc2)=NO1 (stereo not drawn)	.	.	0.77	.
c1ccc(-c2noc(CSc3nnnn3-c3ccccc3)n2)cc1	-12	3	-5*	-3
NC(=O)c1ncn([C@@H]2O[C@H](CO)[C@@H](O)[C@H]2O)c1O	.	.	-1.2	.
SMILES	IL1B cytotox	NFkB transloc inh	Cav3 T inh	NFkB transloc pot
Cc1ccc2c3c1C1(C(=O)N3C(C)(C)CC2C)C(C#N)=C(N)Oc2cc(O)ccc21 (stereo not drawn)	-2	-23	-8.9*	23
CN(C)C(=O)C(CCN1CCC(O)(c2ccc(Cl)cc2)CC1)(c1ccccc1)c1ccccc1	.	.	-4.6*	.
COC(=O)C(C)N(C(=O)c1ccc(C(=O)c2ccccc2)cc1)c1c(C)cccc1C (stereo not drawn)	-112	-12	-4.5*	12
CCc1cccc(NC2c3ccccc3C(=O)N2c2ccc(C)cn2)c1 (stereo not drawn)	-5	17	-4.4*	-17
COC(=O)C1CCN(C(=O)c2sc3nc(-c4ccc(F)cc4)cn3c2C)CC1	-22	8	2.8	-8
COc1ccc(OCC(=O)N2CCN(c3cccc(Cl)c3)CC2)cc1	25	-6	-4.5*	6
Cc1ccc(-c2noc(CSc3nnc(-c4ccncc4)n3-c3ccc(C)cc3)n2)cc1	-11	6	-3	-6
CNC(=O)CN(C)S(=O)(=O)c1ccc(F)cc1	13	-44	0.58	44*
Cc1cccc(N(C(=O)Cn2nnc3ccccc32)C(C(=O)NCc2ccco2)c2ccncc2)c1 (stereo not drawn)	4	-9	0.72	9
O=C(O)c1cccc(S(=O)(=O)NCC2CCCO2)c1 (stereo not drawn)	90*	93*	1.5	-93
C=CCn1c(SCC(=O)NC2CCCC2)nc2scc(-c3ccco3)c2c1=O	6	6	-1.4	-6
COc1ccc(CCNC(=O)CCCCCN2C(=O)c3ccccc3C2=O)cc1	1	9	-0.15	-9
CCOC(=O)C[C@H]1c2ccc(C(F)(F)F)cc2S(=O)(=O)N1C(C)C	.	.	0.3	.
O=c1c2ccccc2cnn1-c1ccc(Cl)cc1	-2	-1	1.3	1
O=C(CSc1nnnn1C1CCCCC1)N1c2ccccc2Sc2ccccc21	-6	4	-6*	-4
Cc1ccccc1Cn1c(-c2cncs2)nc2ccccc21	17	1	-1.5	-1
COc1cccc(-n2c(SCC(=O)N3c4ccccc4CC3C)nnc2-c2ccco2)c1 (stereo not drawn)	12	3	-3.7*	-3
COC(=O)c1cn(C(=O)c2cccs2)c2ccccc12	95*	10	-1	-10
O=C(CCS(=O)(=O)c1ccc(Cl)cc1)N1CCN(c2ccccc2F)CC1	7	-1	-1.4	1
Cc1cc(C)cc(N(CC(=O)N2CCn3c2nc2ccccc23)S(=O)(=O)c2c(C)noc2C)c1	-10	5	-5.6*	-5
CC(=O)C(C(C)=O)c1c(Cl)c(O)c(O)c2c(C(=O)c3ccccc3)coc12	8	2	-1	-2
c1ccc2c(c1)oc1c(N3CCOCC3)ncnc12	-23	-21	0.24	21
COCOc1ccc(/C=C/C(=O)c2c(O)cc(OCOC)cc2OCOC)cc1	.	.	0.12	.
CCCCCSc1nnc(-c2cc(Br)ccc2N)c(=O)[nH]1	9	-6	-5*	8
CN(c1ccccc1)S(=O)(=O)c1cccc(NC(=O)Cn2cnc3ccccc3c2=O)c1	2	2	-7*	-2
SMILES	IL1B cytotox	NFkB transloc inh	Cav3 T inh	NFkB transloc pot
CCC(CC)c1nnc(NC(=O)C2COc3ccccc3O2)s1 (stereo not drawn)	10	7	-3.9*	-7
Cc1cccc(-c2nnc(NC(=O)c3ccc(Cl)cc3)o2)c1	.	.	-4.4*	.
O=C(/C=C/c1ccc(OCCCF)cc1)NCc1ccc(Cl)cc1	-62	-4	.	4
CCOc1ccccc1C1NC(=O)NC(C)=C1C(=O)OC1CCCCC1 (stereo not drawn)	.	.	-2.3	.
O=C(c1ccc(F)cc1)C1CCN(CCn2c(=S)[nH]c3ccccc3c2=O)CC1	.	.	-4.8*	.
COc1ccccc1C(c1nnnn1CCc1ccccc1)N1CCN(c2ccccc2)CC1 (stereo not drawn)	-4	0	-5.9*	0
